The text below walks through data of PubChem BioAssay (Tox21).

Several values for one entry are separate records, joined by “and”; a condition that tells them apart may be missing. Identical values can stand only once. Inconclusive results are not listed. Some compounds were tested as several samples or in several runs, with calls that do not always agree. Activity calls are given as the source filed them. Unless noted, calls come from the whole dose curve; as a rule, active = well fitted curve in the direction sought with a large enough effect in the repeat runs; inconclusive = weak or mixed curves; inactive = no such curve, though single readings can be large; an effect the other way counts as inactive or inconclusive.

Test [1] is described as follows: qHTS assay to identify small molecule agonists of the NFkB signaling pathway (AID 1159509; active = well fitted curve in the direction sought with a large enough effect in the signal ratio in the repeat runs, not every such curve was filed as active; the % refers to the signal ratio; note: series mostly up to about 61 µM). A digest of the protocol:
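After overnight attachment, reporter cells received test compounds, DMSO or positive controls and were incubated 5 hr at 37 C. FRET substrate was then added for 1.5 hr at room temperature before dual-emission fluorescence reading.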
(qHTS replaces the single test concentration by a dilution series.)

Test [2] in a line: qHTS assay to identify small molecule agonists of the NFkB signaling pathway - cell viability counter screen (AID 1159515; calls by dose curve; note: nearly all actives have a fitted effect of over 55% in size; note: potency is the fitted concentration of half-maximal effect). In outline:
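Viability in NFkB-bla ME-180 cells was measured by CellTiter-Glo luminescence, 30 min room temperature, in wells already treated 5 hr with compounds and read for reporter FRET.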

A short description of test [3]: qHTS assay to identify small molecule agonists of the endoplasmic reticulum stress response signaling pathway (AID 1159516; active = well fitted activation curve with a large enough effect in the signal ratio in the repeat runs, not every such curve was filed as active; the % refers to the signal ratio; note: potency is the fitted concentration of half-maximal effect). A digest of the protocol: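 ER stress element reporter (bla) in HeLa. 1,500 cells/well, overnight attachment; 5 hr compound; 2 hr RT substrate; dual-emission fluorescence.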
Test [4] can be described thus: qHTS assay to identify small molecule agonists of the endoplasmic reticulum stress response signaling pathway - cell viability counter screen (AID 1159517; calls by dose curve;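 note: HeLa cells carrying an ER stress response element beta-lactamase reporter; series mostly up to about 61 µM; nearly all actives have a fitted effect of over 50% in size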). A digest of the protocol: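 Cells, HeLa ESRE-bla; density, 1,500/well; dosing, 5 hr at 37 C, 5% CO2; readout, CellTiter-Glo luminescence after 30 min RT.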
Test [5] in a line: qHTS assay to identify small molecule antagonists of the retinoid-related orphan receptor gamma (ROR-gamma) signaling pathway - cell viability counter screen (AID 1159520). Note: nearly all actives have a fitted effect of over 50% in size. In outline:
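Cytotoxicity was read from cellular ATP (CellTiter-Glo luminescence) after 16 hr at 37 C with 1 uM doxycycline induction. The inducer was added 2 hr after compound transfer to Tet-on ROR gamma CHO cells.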

Test [6] concerns the target Nuclear receptor ROR-gamma (Homo sapiens) (UniProt P51449). The test can be described thus: qHTS assay to identify small molecule antagonists of the retinoid-related orphan receptor gamma (ROR-gamma) signaling pathway (AID 1159521; note: nearly all actives have a fitted effect of over 50% in size; note: potency is the fitted concentration of half-maximal effect). A digest of the protocol:
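Readout: ONE-Glo luciferase luminescence, 30 min at room temperature. System: Tet-on RORγ CHO, RORE-LUC. Sequence: compound 2 h, doxycycline 1 uM final, 16 h at 37 C.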

A short description of test [7]: qHTS assay to identify small molecule agonists of the AP-1 signaling pathway - cell viability counter screen (AID 1159525; calls by dose curve; note: nearly all actives have a fitted effect of over 55% in size). A digest of the protocol:
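Luminescent ATP readout (Cell Titer Glo, 30 min RT), normalised to DMSO and tetra n-octyl ammonium bromide controls. Cells were ME-180 AP-1-bla in 0.5% dialyzed FBS Opti-MEM, with a 5 h, 37 °C compound exposure.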

Test [8] in a line: qHTS assay to identify small molecule agonists of the AP-1 signaling pathway (AID 1159526; calls by dose curve).
The target of test [9] is Retinoic acid receptor RXR-alpha (Homo sapiens) (UniProt P19793). Nature of the test: qHTS assay to identify small molecule agonists of the RXR signaling pathway (AID 1159527; calls by dose curve; note: nearly all actives have a fitted effect of over 35% in size; note: potency is the fitted concentration of half-maximal effect). A digest of the protocol:
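Reporter activation is measured as beta-lactamase activity via FRET substrate cleavage (emission 460/530 nm) in HEK 293T cells expressing an RXR-alpha-driven bla construct, following 16 hr compound exposure at 37 C.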

Test [10] is described as follows: qHTS assay to identify small molecule agonists of the RXR signaling pathway - cell viability counter screen (AID 1159529). Note: nearly all actives have a fitted effect of over 50% in size. Note: potency is the fitted concentration of half-maximal effect. In outline:
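Tox21 10K compounds were tested for cytotoxicity against GeneBLAzer RXR-alpha HEK 293T cells grown in 2% charcoal-stripped FBS. Exposure lasted 16 hr at 37 C, 5% CO2; viability read by CellTiter-Glo luminescence.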

The nature of test [11]: qHTS assay to identify small molecule antagonists of the retinoid acid receptor (RAR) signaling pathway - cell viability counter screen (AID 1159551). Note: nearly all actives have a fitted effect of over 35% in size. In outline: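 Following overnight attachment, C3RL4 reporter cells received DMSO-dissolved compounds and then retinol (1 uM final). Six hours later at 37 C, ATP content was measured by CellTiter-Glo luminescence.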
Test [12] is described as follows: qHTS assay to identify small molecule antagonists of the retinoic acid receptor (RAR) signaling pathway (AID 1159552; note: nearly all actives have a fitted effect of over 50% in size; note: potency is the fitted concentration of half-maximal effect). In outline:
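Overnight-plated C3RL4 reporter cells get compound, then retinol to 1 uM final; plates sit 6 hr at 37 C, 5% CO2. A luciferase reagent is added and light output recorded after 30 min at room temperature.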

A short description of test [13]: qHTS assay to identify small molecule agonists of the retinoic acid receptor (RAR) signaling pathway (AID 1159553). Note: potency is the fitted concentration of half-maximal effect. A digest of the protocol:
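Cell line C3RL4, RARE luciferase reporter. Treatment: compounds in DMSO, 6 hr, 37 C, 5% CO2, after overnight plating. Detection: luminescence, 30 min RT after reagent.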

A short description of test [14]: qHTS assay to identify small molecule antagonists of the estrogen related receptor (ERR) signaling pathway - cell viability counter screen (AID 1224818).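 Note: series mostly up to about 46 µM; viability measured after 17.5 h of compound exposure.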 A digest of the protocol: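 Here, ERR cells are plated at 2,000 cells per well, allowed 6 h to attach, and treated with compounds in DMSO for 17.5 h at 37 C. CellTiter-Fluor is then added and fluorescence read after 30 min.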

A short description of test [15]: qHTS assay to identify small molecule antagonists of the estrogen related receptor signaling pathway with the pleiotropic PPARgamma coactivator (PGC) cell viability counter screen (AID 1224822; note: series mostly up to about 46 µM). In outline:
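qHTS format, DMSO compound stocks pin-transferred onto PGC/ERR cells 6 h after plating; 17.5 h exposure at 37 C, then CellTiter-Fluor fluorescence.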

Test [16] in a line: qHTS assay to identify small molecule antagonists of the estrogen related receptor (ERR) signaling pathway from Tox21 library - cell viability counter screen (AID 1224834). Note: nearly all actives have a fitted effect of over 30% in size. In outline: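 Viability readout (CellTiter-Fluor fluorescence, 30 min at 37 C) multiplexed with the ERR assay; cells treated 17.5 h at 37 C with compounds delivered in DMSO.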

Retinoic acid receptor RXR-alpha (Homo sapiens), sequence (P19793 whole entry, looked up): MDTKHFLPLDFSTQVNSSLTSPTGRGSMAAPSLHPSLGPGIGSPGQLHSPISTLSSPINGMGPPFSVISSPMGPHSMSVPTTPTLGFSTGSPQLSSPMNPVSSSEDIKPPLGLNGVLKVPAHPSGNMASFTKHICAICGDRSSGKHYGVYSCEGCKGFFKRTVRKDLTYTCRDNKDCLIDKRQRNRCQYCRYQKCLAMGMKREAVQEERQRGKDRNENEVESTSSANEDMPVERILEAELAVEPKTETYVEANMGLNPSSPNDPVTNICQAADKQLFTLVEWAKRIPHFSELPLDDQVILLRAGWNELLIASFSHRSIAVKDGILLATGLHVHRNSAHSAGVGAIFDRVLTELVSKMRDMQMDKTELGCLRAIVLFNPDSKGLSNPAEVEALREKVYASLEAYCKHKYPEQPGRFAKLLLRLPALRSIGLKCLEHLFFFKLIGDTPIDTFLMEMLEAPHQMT

Take `Cc1[nH]c(=O)c(C#N)cc1-c1ccncc1`: the outcome in test [1] and in test [8] was inactive. The Potency result in [2], in test [3], in test [4], in [5], in test [6] and in [7] was “inactive” throughout. Besides, the Potency result in test [9], in [10], in test [11], in [12], in test [13] and in [14] was “inactive” in each case. Also, the Potency result in [15] and in [16] was “inactive” throughout.

On to `CC(C)=CCCC(C)CCO` (configuration not stated), for which the call in test [1] and in [8] was inactive. In addition, the Potency entry in test [2], in test [3], in test [4], in test [5], in [6] and in [7] was “inactive” in each case. The Potency entry in test [9], in test [11], in [12], in test [13] and in test [16] was “inactive” in each case.

`Nc1ncnc2nc[nH]c12`: the compound was classed as inactive in [1] and in [8]. Also, the Potency result in test [2], in test [3], in [4], in test [5], in test [6] and in test [7] was “inactive” throughout. Moreover, the Potency entry in [9], in test [12], in test [13] and in test [16] was “inactive” in each case.

Turning to `CCCCCCCCCCCO`, the outcome in [1] and in [8] was inactive. Besides, the Potency entry in [2] is “inactive and 49 µM (active)”; in [9], “inactive and 3.89 µM (active)”. Further, the Potency result in test [3], in test [4], in test [5], in test [6], in test [7] and in [10] was “inactive” in each case. Besides, the Potency entry in [11], in test [12], in test [13] and in test [16] was “inactive” in each case.

Regarding `COC(=O)CCC(=O)OC`, the compound was classed as inactive in test [1] and in test [8]. Further, the Potency result in test [2], in test [3], in test [4], in test [5], in [6] and in test [7] was “inactive” each time. Also, the Potency result in test [9], in [10], in test [11] and in [16] was “inactive” throughout.

For `O=C(/C=C/C=C/c1ccc2c(c1)OCO2)N1CCCCC1`, the result in test [1] and in test [8] was inactive. The Potency entry in test [2], in [3], in test [4], in test [5], in test [6] and in test [7] was “inactive” throughout. The Potency entry in [9], in test [11] and in test [12] was “inactive” throughout. Further, the Potency in test [13] is 3.86 µM (active) and 1.93 µM (active).

For `OC(CCl)CCl`, the result in test [1] and in test [8] was inactive. Also, the Potency result in test [2], in [3], in [4], in test [5], in [6] and in [7] was “inactive” throughout. Further, the Potency entry in test [9], in test [11] and in [16] was “inactive” each time.

Turning to `O=C(c1ccccc1)c1ccc(O)cc1O`, the result in test [1] and in test [8] was inactive. The Potency entry in [2], in test [3], in test [4], in test [5], in test [7] and in [11] was “inactive” each time. Also, the Potency result in [13] was “inactive”. Besides, the Potency is 55.5 µM (active) and inactive in [6]; 25 µM (active) and inactive in test [10]; 55.5 µM (active) and inactive in test [12].

As to `O=C(c1ccccc1)c1ccccc1O`, the outcome in test [1] and in [8] was inactive. Further, the Potency result in test [2], in [3], in [4], in test [5], in test [6] and in test [7] was “inactive” throughout. Moreover, the Potency result in [9], in test [10], in test [11], in test [12], in test [13] and in [16] was “inactive” in each case.

Take `CC1=CC2C3CC(C=C3C)C2C1` (configuration not stated): the result in test [1] and in [8] was inactive. The Potency entry in test [2], in test [3], in [4], in test [5], in test [6] and in test [7] was “inactive” each time. Also, the Potency result in test [10] and in test [11] was “inactive” in each case.

Turning to `CC(C)Oc1ccc2c(=O)c(-c3ccccc3)coc2c1`, the result in test [1] and in test [8] was inactive. Also, the Potency entry in test [2], in [3], in test [4], in test [5], in test [6] and in [7] was “inactive” each time. Also, the Potency entry in test [9], in test [10], in test [11], in [12] and in test [16] was “inactive” throughout. Besides, the Potency in [13] was 335 nM (active).

As for `CCOCCOCCO`, the compound was classed as inactive in test [1] and in test [8]. For the same compound, the Potency entry in test [2], in [3], in test [4], in test [5], in [6] and in [7] was “inactive” in each case. The Potency entry in test [9], in test [10], in test [11] and in test [16] was “inactive” throughout.

Consider `Nc1ccc(S(=O)(=O)Nc2cnc3ccccc3n2)cc1`, for which the compound was called inactive in test [1] and in test [8]. Besides, the Potency entry in test [2], in [3], in test [4], in test [5], in test [6] and in [7] was “inactive” throughout. For the same compound, the Potency entry in [10] and in test [11] was “inactive” each time.

For the compound `COc1c(Cl)c(Cl)c(Cl)c(Cl)c1Cl`, the compound was classed as inactive in test [1] and in test [8]. In addition, the Potency result in [2], in test [3], in test [4], in test [5], in [6] and in [7] was “inactive” in each case. Further, the Potency entry in [9], in [11] and in [16] was “inactive” throughout.

Regarding `CCC(C)OC(=O)c1ccc(O)cc1` (configuration not stated), the call in test [1] and in test [8] was inactive. Besides, the Potency result in test [2], in test [3], in test [4], in test [5], in test [6] and in test [7] was “inactive” each time. Moreover, the Potency result in [9], in [10], in test [11], in test [12] and in [16] was “inactive” throughout. In addition, the Potency in test [13] is 61100 nM (active).

In the case of `Cc1cccc(C(=O)O)c1`, the result in test [1] and in [8] was inactive. Also, the Potency entry in test [2], in [3], in [4], in test [5], in test [6] and in test [7] was “inactive” each time. The Potency entry in test [10], in test [11], in test [12] and in test [13] was “inactive” each time.

As for `CC(=O)C1(C)CC2=C(CCCC2(C)C)CC1C` (configuration not stated), the call in [1] and in [8] was inactive. Besides, the Potency result in test [2], in [3], in test [4], in test [5], in test [6] and in test [7] was “inactive” throughout. For the same compound, the Potency entry in [9], in test [11], in [12] and in test [13] was “inactive” throughout.

Consider `c1ccc2c(c1)c1cccc3ccc4cccc2c4c31`, for which the outcome in [1] and in [8] was inactive. Further, the Potency result in test [2], in test [4], in test [5], in test [6], in [7] and in test [10] was “inactive” each time. Also, the Potency result in [11] and in [16] was “inactive” throughout. Further, the Potency was 48.6 µM (active) in [3]; 43.4 µM (active) and inactive in test [9].

Regarding `NNc1ccc(C(=O)O)cc1`, the outcome in test [1] and in test [8] was inactive. Further, the Potency result in test [2], in test [3], in test [4], in test [5], in test [6] and in test [7] was “inactive” throughout. In addition, the Potency result in test [10], in test [11], in test [12] and in [16] was “inactive” throughout. The Potency in test [9] was 49.5 µM (active); in test [13], 43.9 nM (active) and 24.6 µM (active).
